Test results: PubChem BioAssay AID1159580 (chemical genetic matrix, 2015)
Several values for one entry are separate records, joined by “and”; a condition that tells them apart may be missing. Equal entries are not always repeated. Hit rate of the full screen: of about 5,500 compounds, about 2,000 (36%) were called active. Not shown: some 18% with an inconclusive outcome. Rule as the data show it: active = normalized growth mostly below about 0.91 (no sharp cut-off); inconclusive = no clear call, values can overlap the other calls; inactive = mostly above about 0.92. The list shows a part of the results.

Assay: chemical genetic growth profiling, strain panel (AID 1159580);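 also: tested at 20 µM; growth read once vehicle control cultures reached saturation at 30 °C; 1 = growth at the plate median or of vehicle wells; lower values mean less growth of the strain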
Details: S. cerevisiae deletion strains, growth OD

Measured: normalized growth

CC(C)(Oc1ccc(CCNC(=O)c2ccc(Cl)cc2)cc1)C(=O)O
inactive: locus YAL013W, strain DEP1, hits give low values 1.02 | locus YAL021C, strain ccr4, hits give low values 0.982 | locus YAL026C, strain drs2, hits give low values 0.985 | locus YAL030W, strain snc1, hits give low values 0.996 | locus YBL061C, strain skt5, hits give low values 0.999 | locus YBR009C, strain hhf1, hits give low values 0.975 | locus YBR021W, strain FUR4, hits give low values 1.02 | locus YBR023C, strain chs3, hits give low values 0.986 | locus YBR171W, strain sec66, hits give low values 0.978 | locus YBR229C, strain ROT2, hits give low values 1.01 | locus YBR231C, strain swc5, hits give low values 1.01 | locus YBR279W, strain paf1, hits give low values 0.972 | locus YCL011C, strain gbp2, hits give low values 0.982 | locus YCL016C, strain dcc1, hits give low values 0.971 | locus YCL029C, strain bik1, hits give low values 1.02 | locus YCL069W, strain vba3, hits give low values 0.988 | locus YCR088W, strain abp1, hits give low values 0.985 | locus YDL005C, strain med2, hits give low values 0.984 | locus YDL035C, strain GPR1, hits give low values 1.04 | locus YDL040C, strain nat1, hits give low values 0.995 | locus YDL074C, strain BRE1, hits give low values 1.01 | locus YDL101C, strain DUN1, hits give low values 1.01 | locus YDL134C, strain PPH21, hits give low values 1.05 | locus YDL185W, strain tfp1, hits give low values 1.02 | locus YDL192W, strain arf1, hits give low values 1.01 | locus YDR001C, strain nth1, hits give low values 0.987 | locus YDR069C, strain doa4, hits give low values 0.968 | locus YDR101C, strain arx1, hits give low values 0.995 | locus YDR137W, strain rgp1, hits give low values 0.988 | locus YDR150W, strain NUM1, hits give low values 1.01 | locus YDR159W, strain sac3, hits give low values 0.939 | locus YDR162C, strain NBP2, hits give low values 1.03 | locus YDR195W, strain ref2 0.993 | locus YDR297W, strain sur2, hits give low values 0.998 | locus YDR318W, strain mcm21, hits give low values 1.02 | locus YDR334W, strain swr1, hits give low values 0.995 | locus YDR335W, strain msn5, hits give low values 0.977 | locus YDR388W, hits give low values 1.01 | locus YDR392W, strain spt3, hits give low values 0.882 | locus YDR502C, strain sam2, hits give low values 1.02 | locus YEL003W, strain gim4, hits give low values 1.01 | locus YEL037C, strain rad23, hits give low values 0.99 | locus YEL061C, strain CIN8 (second series), hits give low values 0.997 | locus YEL061C, strain CIN8, hits give low values 1.01 | locus YER015W, strain faa2, hits give low values 0.995 | locus YER016W, strain bim1, hits give low values 0.971 | locus YER110C, hits give low values 1 | locus YER111C, strain swi4, hits give low values 0.984 | locus YER155C, strain BEM2 (second series), hits give low values 0.975 | locus YER155C, strain BEM2, hits give low values 1.01 | locus YER167W, strain BCK2, hits give low values 1.01 | locus YFR010W, strain ubp6, hits give low values 1.01 | locus YGL078C, strain dbp3, hits give low values 1.02 | locus YGL086W, strain mad1, hits give low values 1.01 | locus YGL167C, strain pmr1, hits give low values 1 | locus YGL173C, strain kem1, hits give low values 1 | locus YGL227W, strain vid30, hits give low values 0.977 | locus YGL240W, strain doc1, hits give low values 0.984 | locus YGL248W, strain PDE1, hits give low values 1.01 | locus YGL253W, strain hxk2, hits give low values 0.994 | locus YGR078C, strain PAC10, hits give low values 1 | locus YGR135W, strain pre9, hits give low values 1.02 | locus YGR252W, strain gcn5, hits give low values 1.02 | locus YHR013C, strain ard1, hits give low values 0.963 | locus YHR027C, strain rpn1, hits give low values 0.986 | locus YHR030C, strain SLT2, hits give low values 1.02 and 0.997 | locus YHR079C, strain IRE1 (second series), hits give low values 1.02 | locus YHR079C, strain IRE1, hits give low values 0.995 | locus YHR094C, strain hxt1, hits give low values 1.01 | locus YHR129C, strain ARP1, hits give low values 1.01 | locus YHR142W, strain chs7, hits give low values 0.999 | locus YHR200W, strain rpn10, hits give low values 1.03 | locus YIL066C, strain RNR3, hits give low values 1.02 | locus YIL073C, strain SPO22, hits give low values 1.15 | locus YIL125W, strain kgd1, hits give low values 1.01 | locus YIR030C, strain dcg1, hits give low values 1.02 | locus YJL092W, strain hpr5, hits give low values 0.996 | locus YJL095W, strain BCK1 (second series), hits give low values 0.983 | locus YJL095W, strain BCK1, hits give low values 1 and 0.972 | locus YJL115W, strain asf1, hits give low values 0.978 | locus YJL129C, strain trk1, hits give low values 0.955 | locus YJL134W, strain LCB3, hits give low values 1.01 | locus YJL154C, strain vps35, hits give low values 0.98 | locus YJL164C, strain tpk1, hits give low values 0.986 | locus YJL166W, strain qcr8, hits give low values 0.992 | locus YJL168C, strain set2, hits give low values 1.01 | locus YJL187C, strain SWE1 (second series), hits give low values 1.01 | locus YJL187C, strain SWE1, hits give low values 0.996 | locus YJR043C, strain POL32, hits give low values 1.02 | locus YJR066W, strain TOR1, hits give low values 0.967
